Measured values from PubChem BioAssay.
The source made the active and inactive calls.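 Rule for the calls, unless noted: active = fluorescence slope higher than the sample average by over 3 SD (cut at about -0.22 in these data, passing the limit was not always enough); inactive = the rest.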

System: not listed separately
Experiment: inhibitors of E-selectin induction by TNFa, primary screen, imaging, HUVEC, immunofluorescence, MLSMR starter and 10KST1 sets (AID 487;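 active = visually confirmed hit in the image check and inhibition above 20%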;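 for inhibition: signal is fraction of cell area covered by stained E-selectin grains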;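 for nuclei count: 100% = median nuclei count of all wells on the same plate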)
Conditions: HUVEC TNFalpha-induced E-selectin immunofluorescence imaging, at 2 µM; inhibition: stronger effect = higher value; nuclei count: measured here: cell number, toxicity

Row | SMILES | inhibition | nuclei count [%]
1 | C/C(Nc1cccc(F)c1)=C(/C#N)C(N)=O | 48.6% (inactive) | 106
2 | Cc1cc(C(F)(F)F)nc(SCC(=O)NC2=NC(=O)C(C)S2)n1 (stereo not given) | 19.6% (inactive) | 99
3 | Cn1c(CCNC(=O)c2ccco2)nc2cc(NC(=O)C3CCCCC3)ccc21 | 42.2% (inactive) | 88.8
4 | Cc1nn(C(=O)c2ccc3c(c2)OCO3)c(N)c1-c1ccccc1 | -19.8% (inactive) | 106
5 | Cc1c(C)[n+](=O)c2c(n1[O-])CCCCC2 | 36.9% (inactive) | 63.9
6 | Cc1cc(C(=O)CSc2nc3ccccc3[nH]2)c(C)n1C | -82.7% (inactive) | 123
7 | COc1ccc(C(=O)NCCn2ccc3ccccc32)c(OC)c1 | -40.8% (inactive) | 95.6
8 | O=C(CCSc1nccn1Cc1ccccc1)N1CCOCC1 | -7.8% (inactive) | 80.8
9 | c1ccc(Cn2nnc3c(N4CCCCCC4)ncnc32)cc1 | -63.4% (inactive) | 95.6
10 | O=C(Nc1ccc(NC(=O)c2ccco2)nc1)c1cccnc1 | 1% (inactive) | 89.3
11 | COc1ccc(-c2noc(COc3ccc(C)c(C)c3)n2)cc1OC | 21.9% (inactive) | 108
12 | Nc1ncnc(Nc2ccccc2C(F)(F)F)n1 | -8% (inactive) | 107
13 | O=C(COc1ccccc1Cl)NCc1ccco1 | -27.9% (inactive) | 115
14 | COC(=O)c1ccccc1NC1c2ccccc2C(=O)N1c1cccnc1 (stereo not given) | -26.4% (inactive) | 112
15 | Cc1ccc2cc(C#N)c(NCCCNC(=O)C3CCCO3)nc2c1 (stereo not given) | -25.3% (inactive) | 116
16 | Cc1nnc(NC(=O)c2ccco2)s1 | -34.3% (inactive) | 110
17 | CCCCC(CC)CNC(=O)C1CCCN(S(=O)(=O)c2cnc[nH]2)C1 (stereo not given) | 0.3% (inactive) | 104
18 | CC(C)CNC(=O)c1ccccc1NC(=O)c1ccc(CN2CCOCC2)cc1 | -11% (inactive) | 111
19 | O=C(NCC(c1cccnc1)N1CCN(c2ccc(F)cc2)CC1)c1ccc(F)cc1 (stereo not given) | -33.2% (inactive) | 96.5
20 | CCOC(=O)N1CCN(C(=O)COc2ccc(S(=O)(=O)NC3CCCCC3)cc2C)CC1 | -31.8% (inactive) | 93.5

Row | SMILES | inhibition | nuclei count [%]
21 | O=C(OCC#CCSc1nc2ccccc2s1)c1ccco1 | -28.5% (inactive) | 100
22 | COC(=O)c1cccc(NC(=O)CSc2nnc(COc3ccc(C#N)cc3)n2-c2ccccc2)c1 | -64.7% (inactive) | 120
23 | Cc1ccc2c(c1)C(O)(CC(=O)c1ccc3c(c1)OCO3)C(=O)N2 (stereo not given) | 16.8% (inactive) | 93.3
24 | Cc1ccc(NCC(O)C(O)C(O)CO)cc1C (stereo not given) | -52.4% (inactive) | 128
25 | CCCc1nc(NCc2ccncc2)c2nnn(Cc3ccccc3F)c2n1 | -57% (inactive) | 120
26 | CCCC1c2ccc(C)n2CCN1C(=O)Nc1ccccc1Cl (stereo not given) | -1% (inactive) | 94.7
27 | CCCCC(O)(C(NC=O)C(=O)OC)C(F)(F)F (stereo not given) | -10.7% (inactive) | 113
28 | O=C1c2ccccc2C(Nc2cccnc2)N1Cc1ccccc1Cl (stereo not given) | -37.8% (inactive) | 109
29 | CC(Sc1nnnn1C)C(=O)Nc1ccc(Oc2ccccc2)cc1 (stereo not given) | -72.3% (inactive) | 125
30 | COc1ccccc1NC(=O)CSc1nnnn1-c1ccc2c(c1)OCO2 | -122% (inactive) | 104
31 | COc1ccc(C(=O)N2CCSC2=S)cc1OC | 55.8% (inactive) | 82.9
32 | CCN(Cc1ccccc1)C(c1ccncc1)c1nnnn1C(C)(C)C (stereo not given) | -42.3% (inactive) | 116
33 | CC(C)CCNC(=O)C1CCN(C(=O)N(C)C)CC1 | -28.5% (inactive) | 104
34 | CN1CCN(CC(=O)N2c3ccccc3C(C)(c3ccccc3)CC2(C)C)CC1 (stereo not given) | -183% (inactive) | 146
35 | O=C(Nc1ccccc1N1CCOCC1)c1ccc2ccccc2n1 | 17.1% (inactive) | 94.6
36 | CCOC(=O)N1CCN(c2cc(=O)n(-c3ccccc3Cl)c(=O)[nH]2)CC1 | 15% (inactive) | 90.2
37 | COCCN1CCN(c2c(C)c(C)nc3cc(-c4cccc(OC)c4)nn23)CC1 | -52.9% (inactive) | 106
38 | CCN(CCNC(=O)C1CCN(S(C)(=O)=O)CC1)c1ccccc1 | -24.7% (inactive) | 117
39 | CCN(CC)S(=O)(=O)c1ccc2c(c1)nc(SCC(=O)NC1CC1)n2-c1ccccc1OC | -137% (inactive) | 125
40 | CCCOC(=O)c1[nH]c2c(c1C)C(=O)CC(c1ccc(OC)c(OC)c1)C2 (stereo not given) | 17.6% (inactive) | 47.3

Target: Voltage-gated potassium channel subunit beta-2 (Rattus norvegicus) (UniProt P62483)
Sequence (P62483 whole entry, looked up): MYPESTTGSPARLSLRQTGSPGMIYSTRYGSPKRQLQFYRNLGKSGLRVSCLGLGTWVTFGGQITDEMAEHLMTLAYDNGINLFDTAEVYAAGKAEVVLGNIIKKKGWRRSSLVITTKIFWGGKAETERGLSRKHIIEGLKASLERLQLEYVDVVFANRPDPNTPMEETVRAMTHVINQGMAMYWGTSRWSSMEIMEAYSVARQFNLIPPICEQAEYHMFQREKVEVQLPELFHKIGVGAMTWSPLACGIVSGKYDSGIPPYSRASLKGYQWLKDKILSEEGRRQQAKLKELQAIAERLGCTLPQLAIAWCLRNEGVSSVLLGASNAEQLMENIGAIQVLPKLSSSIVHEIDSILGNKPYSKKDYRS
Experiment: KvBeta enzyme negative modulators, primary screen, biochemical, NADPH fluorescence (AID 622);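 note: slope of raw intensity against log time taken from 70 to 1610 s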
Conditions: recombinant KvBeta, 4-cyanobenzaldehyde reduction, at 10 µM, stronger effect = higher value

Row | SMILES | fluorescence slope
41 | C/C(Nc1cccc(F)c1)=C(/C#N)C(N)=O | -0.361 (inactive)
42 | Cc1cc(C(F)(F)F)nc(SCC(=O)NC2=NC(=O)C(C)S2)n1 (stereo not given) | -0.457 (inactive)
43 | Cn1c(CCNC(=O)c2ccco2)nc2cc(NC(=O)C3CCCCC3)ccc21 | -0.466 (inactive)
44 | Cc1nn(C(=O)c2ccc3c(c2)OCO3)c(N)c1-c1ccccc1 | -0.451 (inactive)
45 | Cc1c(C)[n+](=O)c2c(n1[O-])CCCCC2 | -0.491 (inactive)
46 | Cc1cc(C(=O)CSc2nc3ccccc3[nH]2)c(C)n1C | -0.59 (inactive)
47 | COc1ccc(C(=O)NCCn2ccc3ccccc32)c(OC)c1 | -0.608 (inactive)
48 | O=C(CCSc1nccn1Cc1ccccc1)N1CCOCC1 | -0.524 (inactive)
49 | c1ccc(Cn2nnc3c(N4CCCCCC4)ncnc32)cc1 | -0.55 (inactive)
50 | O=C(Nc1ccc(NC(=O)c2ccco2)nc1)c1cccnc1 | -0.472 (inactive)
51 | COc1ccc(-c2noc(COc3ccc(C)c(C)c3)n2)cc1OC | -0.316 (inactive)
52 | Nc1ncnc(Nc2ccccc2C(F)(F)F)n1 | -0.487 (inactive)
53 | O=C(COc1ccccc1Cl)NCc1ccco1 | -0.488 (inactive)
54 | COC(=O)c1ccccc1NC1c2ccccc2C(=O)N1c1cccnc1 (stereo not given) | -0.53 (inactive)
55 | Cc1ccc2cc(C#N)c(NCCCNC(=O)C3CCCO3)nc2c1 (stereo not given) | -0.476 (inactive)
56 | Cc1nnc(NC(=O)c2ccco2)s1 | -0.521 (inactive)
57 | CCCCC(CC)CNC(=O)C1CCCN(S(=O)(=O)c2cnc[nH]2)C1 (stereo not given) | -0.491 (inactive)
58 | CC(C)CNC(=O)c1ccccc1NC(=O)c1ccc(CN2CCOCC2)cc1 | -0.473 (inactive)
59 | O=C(NCC(c1cccnc1)N1CCN(c2ccc(F)cc2)CC1)c1ccc(F)cc1 (stereo not given) | -0.596 (inactive)
60 | CCOC(=O)N1CCN(C(=O)COc2ccc(S(=O)(=O)NC3CCCCC3)cc2C)CC1 | -0.644 (inactive)

Row | SMILES | fluorescence slope
61 | O=C(OCC#CCSc1nc2ccccc2s1)c1ccco1 | -0.471 (inactive)
62 | COC(=O)c1cccc(NC(=O)CSc2nnc(COc3ccc(C#N)cc3)n2-c2ccccc2)c1 | -0.586 (inactive)
63 | Cc1ccc2c(c1)C(O)(CC(=O)c1ccc3c(c1)OCO3)C(=O)N2 (stereo not given) | -0.511 (inactive)
64 | Cc1ccc(NCC(O)C(O)C(O)CO)cc1C (stereo not given) | -0.455 (inactive)
65 | CCCc1nc(NCc2ccncc2)c2nnn(Cc3ccccc3F)c2n1 | -0.507 (inactive)
66 | CCCC1c2ccc(C)n2CCN1C(=O)Nc1ccccc1Cl (stereo not given) | -0.564 (inactive)
67 | CCCCC(O)(C(NC=O)C(=O)OC)C(F)(F)F (stereo not given) | -0.489 (inactive)
68 | O=C1c2ccccc2C(Nc2cccnc2)N1Cc1ccccc1Cl (stereo not given) | -0.422 (inactive)
69 | CC(Sc1nnnn1C)C(=O)Nc1ccc(Oc2ccccc2)cc1 (stereo not given) | -0.505 (inactive)
70 | COc1ccccc1NC(=O)CSc1nnnn1-c1ccc2c(c1)OCO2 | -0.487 (inactive)
71 | COc1ccc(C(=O)N2CCSC2=S)cc1OC | -0.457 (inactive)
72 | CCN(Cc1ccccc1)C(c1ccncc1)c1nnnn1C(C)(C)C (stereo not given) | -0.606 (inactive)
73 | CC(C)CCNC(=O)C1CCN(C(=O)N(C)C)CC1 | -0.359 (inactive)
74 | CN1CCN(CC(=O)N2c3ccccc3C(C)(c3ccccc3)CC2(C)C)CC1 (stereo not given) | -0.353 (inactive)
75 | O=C(Nc1ccccc1N1CCOCC1)c1ccc2ccccc2n1 | -0.39 (inactive)
76 | CCOC(=O)N1CCN(c2cc(=O)n(-c3ccccc3Cl)c(=O)[nH]2)CC1 | -0.581 (inactive)
77 | COCCN1CCN(c2c(C)c(C)nc3cc(-c4cccc(OC)c4)nn23)CC1 | -0.567 (inactive)
78 | CCN(CCNC(=O)C1CCN(S(C)(=O)=O)CC1)c1ccccc1 | -0.32 (inactive)
79 | CCN(CC)S(=O)(=O)c1ccc2c(c1)nc(SCC(=O)NC1CC1)n2-c1ccccc1OC | -0.598 (inactive)
80 | CCCOC(=O)c1[nH]c2c(c1C)C(=O)CC(c1ccc(OC)c(OC)c1)C2 (stereo not given) | -0.408 (inactive)
